About 2,000 (36%) of roughly 5,500 compounds were called active. About 18% were inconclusive and are not listed. Cut-off read from the data, not from the text of the source: active = normalized growth mostly below about 0.91 (no sharp cut-off); inconclusive = no clear call, values can overlap the other calls; inactive = mostly above about 0.92. Some of the results follow.
Experiment: chemical genetic growth profiling, strain panel (AID 1159580);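 note: tested at 20 µM; growth read once vehicle control cultures reached saturation at 30 °C; 1 = growth at the plate median or of vehicle wells; lower values mean less growth of the strain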
Conditions: S. cerevisiae deletion strains, growth OD

Measured: normalized growth

CC(=O)c1c(O)c(C)c(O)c2c1OC1=CC(=O)C(C(C)=O)C(=O)C12C (stereo not drawn)
active: locus YJR066W, strain TOR1, hits give low values 0.465 | locus YKL009W, strain mrt4, hits give low values 0.387 | locus YKL085W, strain MDH1 (second series), hits give low values 0.275 | locus YKL085W, strain MDH1, hits give low values 0.275 | locus YKR001C, strain vps1, hits give low values 0.813 | locus YLL026W, hits give low values 0.925 | locus YLR027C, strain aat2, hits give low values 0.796 | locus YLR113W, strain HOG1, hits give low values 0.186 | locus YLR221C, strain rsa3, hits give low values 0.781 | locus YLR258W, strain gsy2, hits give low values 0.889 | locus YLR262C, strain YPT6 (second series), hits give low values 0.723 | locus YLR370C, strain arc18, hits give low values 0.9 | locus YLR418C, strain cdc73, hits give low values 0.694 | locus YML120C, strain ndi1, hits give low values 0.439 | locus YMR058W, strain fet3, hits give low values 0.834 | locus YMR125W, strain sto1, hits give low values 0.875 | locus YMR129W, hits give low values 0.911 | locus YMR205C, strain PFK2, hits give low values 0.759 | locus YMR231W, strain pep5, hits give low values 0.169 | locus YNL071W, strain lat1, hits give low values 0.907 | locus YNL183C, strain NPR1, hits give low values 0.693 | locus YNL209W, strain ssb2, hits give low values 0.924 | locus YNL250W, strain rad50, hits give low values 0.328 | locus YNL271C, strain bni1, hits give low values 0.773 | locus YNL298W, strain CLA4, hits give low values 0.332 | locus YNL322C, strain KRE1 (second series), hits give low values 0.83 | locus YNR052C, strain pop2, hits give low values 0.876 | locus YOR001W, strain rrp6, hits give low values 0.672 | locus YOR083W, strain WHI5, hits give low values 0.859 | locus YOR106W, strain vam3, hits give low values 0.254 | locus YOR144C, strain elg1, hits give low values 0.898 | locus YOR184W, strain ser1, hits give low values 0.723 | locus YOR231W, strain MKK1, hits give low values 0.127 | locus YOR265W, strain rbl2, hits give low values 0.928 | locus YOR290C, strain snf2, hits give low values 0.644 | locus YPL078C, strain atp4, hits give low values 0.873 | locus YPL240C, strain hsp82, hits give low values 0.894 | locus YPL256C, strain CLN2, hits give low values 0.189 | locus YPR141C, strain kar3, hits give low values 0.888 | strain wtn01, hits give low values 0.841
inactive: locus YJR043C, strain POL32, hits give low values 1.01 | locus YKL068W, hits give low values 1.01 | locus YKL160W, strain elf1, hits give low values 0.977 | locus YKL190W, strain CNB1, hits give low values 1.01 | locus YKR026C, strain gcn3, hits give low values 0.938 | locus YKR091W, strain srl3, hits give low values 0.942 | locus YLL001W, strain dnm1, hits give low values 0.933 | locus YLL041C, strain sdh2, hits give low values 0.936 | locus YLR039C, strain RIC1, hits give low values 1.01 | locus YLR058C, strain SHM2, hits give low values 1.01 | locus YLR102C, strain apc9, hits give low values 0.99 | locus YLR262C, strain YPT6, hits give low values 1.03 | locus YLR268W, strain sec22, hits give low values 0.932 | locus YLR320W, strain mms22, hits give low values 0.907 | locus YLR330W, strain CHS5, hits give low values 1.01 | locus YLR342W, strain FKS1 (second series), hits give low values 0.946 | locus YLR342W, strain FKS1, hits give low values 0.93 | locus YLR357W, strain rsc2, hits give low values 0.886 | locus YLR371W, strain rom2, hits give low values 0.998 | locus YLR384C, strain iki3, hits give low values 0.957 | locus YML016C, strain PPZ1, hits give low values 1.01 | locus YML032C, strain rad52, hits give low values 0.953 | locus YML124C, strain tub3, hits give low values 0.96 | locus YMR078C, strain ctf18, hits give low values 0.976 | locus YMR223W, strain ubp8, hits give low values 0.958 | locus YMR263W, strain SAP30, hits give low values 1.01 | locus YMR307W, strain GAS1, hits give low values 0.956 | locus YNL067W, strain RPL9B, hits give low values 1.02 | locus YNL153C, strain GIM3, hits give low values 1.01 | locus YNL233W, strain BNI4, hits give low values 1.03 | locus YNL248C, strain rpa49, hits give low values 0.925 | locus YNL307C, strain MCK1, hits give low values 0.971 | locus YNR049C, strain mso1, hits give low values 0.962 | locus YOL012C, strain htz1 1.07 | locus YOL147C, strain pex11, hits give low values 0.968 | locus YOR061W, strain CKA2, hits give low values 1.02 | locus YOR069W, strain VPS5, hits give low values 1.01 | locus YOR070C, strain gyp1, hits give low values 0.966 | locus YOR080W, strain dia2, hits give low values 0.975 | locus YOR136W, strain idh2, hits give low values 0.976 | locus YOR270C, strain vph1, hits give low values 1.08 | locus YOR316C, strain cot1, hits give low values 0.989 | locus YPL051W, strain arl3, hits give low values 0.938 | locus YPL055C, strain LGE1, hits give low values 0.999 | locus YPL106C, strain sse1, hits give low values 0.86 | locus YPR119W, strain clb2, hits give low values 0.964 | locus YPR163C, strain tif3, hits give low values 0.968 | locus YPR167C, strain met16, hits give low values 0.944
